Unmarked numbers belong to inactive results.

The assay has as its system Vero E6 infected with SARS-CoV-2. Description: SARS-CoV-2 infection rate relative to infected DMSO; higher = more infection, active = 60 or less. Conditions: 24 h.
Consider `c1coc(-c2nnc3sc(C4CCCCC4)nn23)c1` [cardionogen-1] (10 µM), for which the SARS-CoV-2 infection rate was 89%.

For `Cc1cc(C(C)(C)C)cc(C)c1CC1=NCCN1` [xylometazoline] (10 µM), the SARS-CoV-2 infection rate was 106%.

As to `O[C@H]1CC[C@H](Nc2ncc3nc(Nc4c(F)cc(F)cc4F)n([C@H]4CCOC4)c3n2)CC1` (0.833333 µM), the SARS-CoV-2 infection rate was 101%.

Consider `COc1ccc(CCNCc2ccc(OCc3ccc(Cl)nc3)c(OC)c2)cc1OC` (10 µM), for which the SARS-CoV-2 infection rate is 98%.

Take `CCN(CC)C(=O)/C(C#N)=C/c1cc(O)c(O)c([N+](=O)[O-])c1` [entacapone] (10 µM): the SARS-CoV-2 infection rate is 102%.

For `C[C@@]1(O)[C@H](O)[C@@H](CO)O[C@H]1n1ccc(N)nc1=O` (10 µM), the SARS-CoV-2 infection rate is 103%.

For the compound `C=CCN1CCc2cc(O)c(O)cc2[C@H](c2ccccc2)C1` (10 µM), the SARS-CoV-2 infection rate is 95%.

On to `C=CC(=O)Nc1cccc(Oc2nc(Nc3ccc(N4CCN(C)CC4)cc3OC)ncc2Cl)c1` (0.833333 µM), for which the SARS-CoV-2 infection rate was 115%.

Values taken from the supplement of paper PMC13380429.
